Bioassay records (PubChem)
Rows were chosen to be rich in hits. Some 1.2% of all compounds tested hit in one or more screens of this group.
KCNH2 3.1 inh = KCNH2 3.1 (human) potassium channel inhibition. U2OS KCNH2 3.1, thallium flux FluxOr; active compounds read low. activity change, % (tested at about 1.8 µM). hit rate 0.95% among 340,000;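 active = maximum activity change below -70%; inconclusive = maximum activity change from -70% to -50%; inactive = maximum activity change above -50%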;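 note: thallium influx rate constant from kinetic fluorescence after stimulation buffer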
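We transduce U2OS cells with the mutant 3.1 virus, culture them overnight, load FluxOr with Red40 quencher for 45 min, then add stimulation buffer and read kinetically for 2 min to derive a normalized rate constant.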
KinaseGlo FLuc = blocks Kinase-Glo luciferase, a counter-screen artifact. Q27757. Kinase-Glo luciferase, ATP luminescence, 8 min. Potency, µM (doses to about 38.3 µM), without a hit: at the highest dose activity change, negative = inhibition, actives largely listed as inhibitors. hit rate 0.28% among 200,000; active = well fitted inhibition curve with a large enough effect; inconclusive = small, poorly fitted or top-dose-only effect; note: potency is the fitted concentration of half-maximal effect; nearly all actives have a fitted effect of over 60% in size
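Inhibition of Kinase-Glo luciferase light generation was assessed at 10 uM ATP in pH 7.2 imidazole buffer, with luminescence measured after eight minutes at ambient temperature.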
KCNH2 WT inh = blocks the wildtype human KCNH2 potassium channel. AID 720551. hit rate 0.37% among 340,000. Q12809. U2OS, BacMam KCNH2, thallium flux FluxOr; active compounds read low. activity change, % at 1.84 µM;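 active = maximum activity change below -70%; inconclusive = maximum activity change between -70% and -50%; inactive = maximum activity change above -50%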
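U2OS cells were transduced with wild-type KCNH2 virus (2.03 x 10^8 / mL) for 4 h at room temperature, then cultured overnight at 37 C. Thallium flux was read with FluxOr dye. Rate constants were normalized to DMSO controls.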
* = called active by the depositor; ? = inconclusive; · = not tested or not shown; [ ] = dose if it differs, or a comment. % is set by controls: 0 for no effect and ±100 for the full control effect.

SMILES | KCNH2 3.1 inh | KinaseGlo FLuc | KCNH2 WT inh
O=c1nc2ccccc2c2n1CC(CN1CCN(C(c3ccccc3)c3ccccc3)CC1)N2 (configuration not stated) | -5 | 0% | -15
CCOC(=O)c1c(NC(=O)/C=C/c2ccc3c(c2)OCO3)sc(C)c1C | · | 2% | ·
O=C(C1=C(O)C(=O)N(CCc2ccccc2)C1c1cccnc1)c1ccco1 (configuration not stated) | 1 | 2% | -3
CC1CCCCN1CC(=O)Nc1ccc(Oc2ccccc2)cc1 (configuration not stated) | -89* | -2% | 12
Cc1ccc(-c2cc(Cc3ccccn3)c(=O)[nH]n2)cc1 | -159* | · | -152*
O=C1OC2(c3ccc(O)cc3Oc3cc(O)ccc32)c2ccccc21 | · | 2%[39.9 µM] | ·
CSc1cccc(NC(=S)N(Cc2ccc(C)cc2)Cc2cccnc2)c1 | -89* | 1% | 9
CC(C)(C)c1ccc(NC(=S)NCc2cccnc2)cc1 | 12 | · | 16
O=C(/C=C/Nc1ccccc1F)c1cccs1 | -10 | ? | -30
COc1ccc(CNC(=O)COC(=O)CNC(=O)c2sc3ccccc3c2Cl)cc1OC | -17 | · | -5
CCc1ccc(NC(=O)Cn2nc(C)n3cccc3c2=O)cc1 | -4 | · | 12
FC(F)(F)c1cc(CO[C@@H]2CCCN[C@@H]2c2ccccc2)cc(C(F)(F)F)c1 | -10 | · | 0
C/C(=N\O)c1ccc2c(c1)OCCO2 | 22 | 2% | -9
Cc1ccc(C(=O)N2CCN(c3ccc(NC(=O)CSc4ccc(Cl)cc4)cc3)CC2)cc1 | -118* | 2% | -118*
COc1ccc(CN(CC(=O)NC2CCCC2)C(=O)CCC(=O)Nc2nccs2)cc1 | -13 | · | -5
O=C1NC[C@H](Cc2ccccc2)N(CC2CCN(CCc3ccc(-c4ccccc4)cc3)CC2)C1=O | -93* | · | -43
O=C(CN1C(=O)COc2ccc(S(=O)(=O)N3CCCC3)cc21)NC1CC1 | 0 | · | -83*
N=C(N)SCc1nc(-c2ccc(Cl)cc2)no1 | · | -1%[7.66 µM] | ·
CCOC(=O)N1CCC(NC(=O)C2CCN(S(=O)(=O)c3ccc4c(c3)oc(=O)n4C)CC2)CC1 | -2 | 0% | -6
CCOC(=O)Cc1csc(SCC(=O)c2c(N)n(CC(C)C)c(=O)n(C)c2=O)n1 | -15 | 13% | -10
Cc1ccc(-c2nc(CS(=O)CC(=O)NC3CC3)c(C)o2)cc1 (configuration not stated) | 13 | · | -5
O=C(CSc1nc2ncc(Br)cc2[nH]1)c1cccc([N+](=O)[O-])c1 | 2 | 1% | -8
COC(=O)CCN(c1ccccc1)S(=O)(=O)c1cc(-c2cc(C)no2)ccc1OC | 7 | · | -11
Cc1cc(NC(=O)CCN2CCN(C/C=C/c3ccccc3)CC2)ccc1Br | -108* | · | -25
Cc1cc(C)c(S(=O)(=O)/N=C2/C=C(SCC(=O)O)C(=O)c3ccccc32)cc1C | -117* | -6% | 5
CCC(C)(C)NC(=O)Cn1c(=O)oc2cc(S(=O)(=O)N3CC(C)CC(C)C3)ccc21 (configuration not stated) | -31 | · | 3
O=C(CSCc1ccc(Br)cc1)NCCc1ccccc1 | -1 | · | 5
O=C(OCc1ccccc1)N1CCC2CC1c1ccc(Cl)cc12 (configuration not stated) | 3 | · | -10
CC(C)(C)N1C(=O)[C@H]2[C@@H](c3ccc(Br)cc3)N3C(=O)N(c4cccc(F)c4)C(=O)[C@@]3(Cc3ccccc3)[C@H]2C1=O | 0 | · | -1
O=C(/C=C/c1ccccc1Cl)OCC(=O)N1CCc2ccccc21 | 16 | · | 2
